Assay outcomes deposited in PubChem by University of Kansas High Throughput Screening Laboratory.
Pf apPOL inh = Pf-apPOL DNA polymerase inhibition; AID 1794808; inhibition, % at 10 µM; 210,000 compounds, 0.25% hits; Recombinant Pf-apPOL, molecular beacon fluorescence, 1.5 h
mHTT CaM bind = disrupts binding of mutant huntingtin to calmodulin. P42858. AlphaScreen His-mHTT/GST-CaM binding, luminescence. inhibition, % at 15 µM. 190,000 compounds, 3.6% hits. AID 1671202;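 also: 0% = both proteins with DMSO and 100% = one protein alone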
An asterisk follows results filed as active; . = not tested or not shown; ! = not confirmed by another sample. The list is not random: actives were taken first. Their share in the collection is about 3.5%. Rule as the data show it: active = inhibition above about 50%; inactive = the rest.

SMILES	Pf apPOL inh	mHTT CaM bind
CCCCNC(=O)c1nc2cccnc2n(C)c1=O	-1.5	-1.8
COCCN=C1Nc2ccccc2NC12CCCN(C(=O)Nc1ccc(C)cc1C)C2 (stereo unspecified)	-9.1	99.8*
CC(=O)Oc1cc(C(=O)N(c2ccc(C)cc2)C2C=CS(=O)(=O)C2)cc(OC(C)=O)c1OC(C)=O (stereo unspecified)	90.1*	96.1*
COc1ccc(C(=O)N2CCCC(c3ccnc(Nc4cccc(F)c4)n3)C2)cc1 (stereo unspecified)	-1.1	64.0*
N=C1S/C(=C\c2ccc(-c3ccc(Cl)c(C(=O)O)c3)o2)C(=O)N1c1nccs1	6.7	99.0*
CCOc1ccc(S(=O)(=O)N2CC=C(c3cn(C(C)C)c4ncccc34)CC2)cc1	-3.8	-0.5
COc1ccccc1C1C(C#N)=C(N)Oc2n[nH]c(C(F)(F)F)c21 (stereo unspecified)	-3.3	-3.0
CC(=O)Nc1ccc(NC(=O)c2cccs2)c(Cl)c1	-0.9	-4.1
CC(=O)c1ccc(NS(=O)(=O)c2ccc(N/C=C/C(=O)c3cccs3)cc2)cc1	59.6*	2.4
O=C1CCCC2=C1C(c1ccncc1)n1nc(-c3cccc(Cl)c3)nc1N2 (stereo unspecified)	-2.7	55.5*
Cc1ccccc1N1CCN(C(=O)c2cn3c(n2)CCCC3)CC1	-2.7	30.1
Cc1cc(-c2ccccc2)n(-c2cc(N(C)C)ncn2)n1	-2.8	6.0
CC(=O)Nc1nc(C)c(-c2csc(Nc3ccc(C(=O)O)cc3)n2)s1	-7.2	4.8
N#CCCN(Cc1ccco1)S(=O)(=O)c1cccc(C(F)(F)F)c1	-4.8	.
Cc1ncsc1CN1CCC(C(O)c2ccccc2)CC1 (stereo unspecified)	-6.9	13.3
O=[N+]([O-])c1cc2c(cc1CNc1ccc3cn[nH]c3c1)OCO2	-1.4	45.2
O=C(Nc1ccc(F)cc1)c1ccc(C(=O)Nc2ccc(F)cc2)cc1	-2.7	-0.8
COc1ccc2ncc(C#N)c(N3CCC(C(=O)NCc4ccc(C)cc4)CC3)c2c1	2.2	-8.3
Cc1ccc(-c2noc(-c3ccc(N4CCC(C)CC4)nc3)n2)cc1	1.0	-9.7
CC(C)(C)C1CCc2c(sc3c2c(=O)n(-c2ccccc2)c2nncn32)C1 (stereo unspecified)	-1.1	11.0
Cc1nnc(NC(=O)CS(=O)(=O)c2cn(Cc3ccccc3Cl)c3ccccc23)s1	-9.2	0.0
Cc1nn(-c2ccc(C(=O)NCc3ccccc3Cl)cc2)c2c1C(=O)CCC2	2.3	4.4
O=C(NC(c1cccc(F)c1)c1ccc2cccnc2c1O)c1ccccc1 (stereo unspecified)	-3.6	100.3*
CCCn1cc2c3c(cccc31)CN(C(=O)CC(C)(C)C)CC2	-3.1	17.0
Cc1ccc(CNC(=O)c2cc(N3CCOCC3)c3cc(C)ccc3n2)cc1	-1.5	-8.5
SMILES	Pf apPOL inh	mHTT CaM bind
COc1cccc(/C=C2\C(=O)Nc3ccc(Br)cc32)c1OC	4.2	89.0*
COc1ccc(C(=O)COc2ccc3c(=O)c(-c4ccccc4OC)coc3c2)cc1	2.4	-3.4
O=C(Nc1ccc(F)cc1F)c1ccc(Br)cc1F	-3.2	-8.9
CNC(=O)c1ccccc1Cn1c(C)c(C)sc1=NC(=O)c1cccc(C)c1	1.8	5.6
COc1ccc(C2Nc3c(OC)cccc3C3C=CCC32)cc1[N+](=O)[O-] (stereo unspecified)	-4.6	66.0*
CCC(=O)NC(c1ccco1)c1ccc2cccnc2c1O (stereo unspecified)	3.0	100.0*
CCc1ccc(C(Nc2ccccn2)c2ccc3cccnc3c2O)cc1 (stereo unspecified)	-2.2	97.0*
Cc1ccc(F)cc1S(=O)(=O)N1CCC2(C1)C(=O)Nc1ccccc12 (stereo unspecified)	1.0	8.4
CCCSc1nnc2c(n1)OC(c1cccnc1)Nc1ccccc1-2 (stereo unspecified)	51.9*	0.0
CCOc1ccccc1S(=O)(=O)N1CCc2nc(NC(=O)c3cnccn3)sc2C1	18.5	50.1*
Cc1ccc(CNC(=O)COc2cc(C)nc(N3CCCC(C)C3)n2)cc1 (stereo unspecified)	-4.6	-3.0
CC(C)(C)c1ccc(C(=O)N2CCC(=O)N([C@H](COCc3ccccc3)Cc3ccccc3)CC2)cc1	-5.6	7.0
O=C(NC1CC1)c1ccc(N2CCC(NCc3cc(Cl)ccc3O)C2)nc1 (stereo unspecified)	-0.8	16.6
Fc1cccc(CN2CCc3nc(N4CCN(c5ccccn5)CC4)ncc3C2)c1F	-7.4	29.0
CN(C)CC(O)Cn1c2ccc(Cl)cc2c2cc(Cl)ccc21 (stereo unspecified)	26.1	60.1*
C=CCc1ccccc1OCC(O)CN1CCN(c2ccc(OC)cc2)CC1 (stereo unspecified)	0.1	53.6*!
COc1ccc(C(=O)N2CCc3nc(-c4ccc(Cl)cc4)ncc3C2)cc1F	-0.7	-8.3
CC1CCCCN1c1ccc(N2CCN(C(=O)c3cccc([N+](=O)[O-])c3)CC2)nn1 (stereo unspecified)	-7.4	8.0
O=C(Cn1cnc2c(-c3ccc(F)cc3)csc2c1=O)Nc1ccc(F)cc1	-5.1	-5.3
Cc1nc(C)c(-c2csc(Nc3cccc(C(=O)O)c3)n2)s1	5.3	19.4
O=C(NC1CCCCC1)c1ccc(-c2cccs2)nc1	-1.9	-5.6
COc1cc(OC)c(NC(=O)c2cccnc2)cc1Cl	-4.9	-1.5
Cc1ccc(N=C2NC(=O)C(CC(=O)Nc3ccccc3)S2)cc1 (stereo unspecified)	-3.6	-4.0
CCN(CC)c1ccc(/C=c2\sc3n(c2=O)CN(c2ccc([N+](=O)[O-])cc2)CN=3)cc1	-3.0	6.0
Cc1onc(-c2ccccc2Cl)c1C(=O)Nc1nnc(-c2cccs2)o1	-146.3	82.5*
SMILES	Pf apPOL inh	mHTT CaM bind
Cc1ccc(NC(=O)Nc2nnc(-c3ccc(F)cc3)s2)cc1	-6.3	-7.1
O=C(OC1Cc2c(O)cc(O)cc2OC1c1cc(O)c(O)c(O)c1)c1cc(O)c(O)c(O)c1 (stereo unspecified)	53.7*	.
O=C(Nc1nc(-c2ccccn2)cs1)c1cc(-c2ccco2)on1	-212.7	99.6*
CC(C)(C)n1cnc2cc(NCc3ccc(Br)cc3)ccc21	-4.4	61.0*
COc1cccc(-c2noc(C3CCCN3C(=O)NCc3ccc(F)cc3)n2)c1 (stereo unspecified)	-0.1	75.6*
O=C(O)CSc1nnc(-c2ccc(Cl)cc2)n1-c1ccccc1	-0.7	-8.9
COc1ccc(-c2c([C@H]3[C@@H]4C=CCC[C@@]4(C)C(=O)N3Cc3ccccc3)ccc3ccccc23)cc1	-5.0	58.2*
Cc1ccccc1NS(=O)(=O)c1cccc2cccnc12	-7.7	-2.0
O=c1c(C=NCCCO)c(CSc2ccc(Cl)cc2)[nH]n1-c1nc2ccccc2s1	6.5	56.0*
O=C1NC(=O)N(Cc2ccco2)C(=O)/C1=C/c1cn(Cc2ccc(Cl)cc2)c2ccccc12	0.5	17.0
O=C(NCCSc1ccccn1)c1ccc(Br)cc1	-3.0	-5.0
Cc1ccc(C)c(S(=O)(=O)N2CCN(C)CC2)c1	1.4	-2.8
O=C(Nc1c2c(nn1-c1ccc([N+](=O)[O-])cc1)CS(=O)(=O)C2)c1c(F)cccc1Cl	2.8	6.0
COCCNC(=O)CCS(=O)(=O)Cc1ccccc1Cl	-17.3	0.0
O=C(NCCOc1ccc(F)cc1)c1cc(C2CC2)on1	-37.2	-24.4
